Calls of active or inactive are those of the source. How the source made its calls: active means hit-call score of the fitted dose curve at least 0.9, where 1 is the maximum; inactive means score below 0.9.

Usually AC50 stands for the midpoint of the concentration-response curve, whichever way the signal moves.

Read-out in the assay: Glutathione S-Transferase (GSTA2), GSTA2 (gene 2939)
In words: LTEA_HepaRG_GSTA2: Life Technologies and Expression Analysis (LTEA) Assay for Glutathione S-Transferase (GSTA2) using HepaRG (AID 2283497). The conditions noted are these: mRNA level, 48 h; actives raise or lower the signal. Here is the method: LTEA_HepaRG is a cell based, multiplexed-readout assay that uses HepaRG, a human liver cell line, with measurements taken at 48 hours after chemical dosing on a 96-well plate.LTEA_HepaRG_GSTA2 is one of 102 assay component(s) measured in the LTEA HepaRG cell culture assay. It is a marker of Oxidative Stress.Data from the assay component LTEA_HepaRG_GSTA2 was analyzed into 1 endpoint. This assay endpoint, LTEA_HepaRG_GSTA2, was analyzed with bidirectional fitting relative to DMSO as the negative control and baseline of activity. Using a type of inducible reporter, measures of mRNA induction for gain or loss-of-signal activity can be used to understand regulation of transcription factor activity. To generalize the intended target to other relatable targets, this assay endpoint is annotated to the transferase intended target family, where the subfamily is alkyl and aryl transferase.
A total of 1060 chemcials from the ToxCast library were tested in eight-point concentration-response experiments. Cell culture and cytotoxicity assays were conducted at Thermo Fisher Scientific's Custom Services facility (Madison, WI). A single lot of human HepaRG cells (Thermo Fisher Scientific, Frederick, MD) was used for the cell culture experiments. 96-well format collagen type I coated plates of human HepaRG cells were prepared using established methods. Briefly, cryopreserved HepaRG cells were thawed, plated at a density of approximately 100,000 cells/well in HepaRG Thaw, Plate, and General Purpose media (HPRG770, Thermo Fisher Scientific), and incubated for 48 hours. 0.5% DMSO was selected as vehicle control to balance the requisite need of DMSO in HepaRG cultures to maintain differentiation (for example, baseline metabolism, proportions of hepatocytes vs. cholangiocytes), while enabling further hepatic receptor pathway activation (for example, PXR and CAR) in response to chemical exposure. 48 hours after plating, the culture medium was replaced with HepaRG Serum-Free Incudtion Media. Cells were exposed to each test chemical in duplicate and maintained in CO2 incubators for another 48 hours. Chemical plates were thawed to room temperature and 200x concentrations of treatment groups were prepared. 8-point conentration-reponse curves were made with the highest exposure at 100 uM, followed by half-log dilutions, all in 0.5% DMSO. Each test plate contained variouse controls, induction positive controls (1mM phenobarbital), cytotoxicity positive controls ([…] aflatoxin B1), vehicle controls (0.5% DMSO), and total lysis controls (0.5% DMSO). Cell morphology images were taken using an Essen IncuCyte FLR automated microscope, with six 96-well plates imaged in about 24 minutes. Images were captured and exported and JPEG files. Spent culture media was transfered to black-well plates for the LDH assay, and remaining media was sorted at -80 C for later use. Cells were treated with RLT buffer and frozen until shipped for gene expression analysis. Total RNA was isolated from the cell suspension in 75 uL of Buffer RLT (Qiagen, Germantown, MD 20874) by Quintiles/Expression Analysis (Durham, NC) using a custom isolation procedure. Total RNA from each plate well was transferred to a preamplification plate. Fluidigm's 96.96 Dynamic ArrayTM (Fluidigm, Amsterdam, the Netherlands) technology was used for gene expression analyses by quantitative reverse transcription polymerase chain reaction (qRT-PCR, performed by Quintiles/Expression Analysis, Durham, NC)89. Standard TaqManTM Assays (Applied Biosystems/ThermoFisher Scientific, Foster City, CA) were used to assess the expression of 93 genes selected based on their selectivity and sensitivity to important hepatic receptors known to be modulated by environmental chemicals; importance in human hepatocyte functionality; and hepatotoxicity. […]
Consider `CN(C)C(=O)Nc1cccc(C(F)(F)F)c1`, for which the result was inactive.
Same read-out and setting: the same measure for `CCOP(=O)(SC(C)CC)N1CCSC1=O` (stereo not given): “inactive”.
On the same count and under the same terms, for `C#CCC1=C(C)C(OC(=O)C2C(C=C(C)C)C2(C)C)CC1=O` (stereo not given) the value was “inactive”.
In the case of `N#CSCSC#N`, the half-maximal activity concentration (AC50) was 76.2 µM (active).
Same read-out and setting: for `CC[C@H](C)[C@H]1O[C@]2(C=C[C@@H]1C)C[C@@H]1C[C@@H](C/C=C(\C)[C@@H](O[C@H]3C[C@H](OC)[C@@H](O[C@H]4C[C@H](OC)[C@@H](NC)[C@H](C)O4)[C@H](C)O3)[C@@H](C)/C=C/C=C3\CO[C@@H]4[C@H](O)C(C)=C[C@@H](C(=O)O1)[C@]34O)O2` the value was 23.3 µM (active).
`CCNc1nc(Cl)nc(NC(C)(C)C#N)n1`: the call was inactive.
Same read-out and setting: the same measure for `CCc1cnc(C2=NC(C)(C(C)C)C(=O)N2)c(C(=O)O)c1` (stereo not given): “inactive”.
Take `CSC1=N[C@@](C)(c2ccccc2)C(=O)N1Nc1ccccc1`: the concentration at half-maximal activity (AC50) was 33.9 µM (active).
In the case of `CN(C)[C@@H]1C(=O)C(C(N)=O)=C(O)[C@@]2(O)C(=O)C3=C(O)c4c(O)cccc4[C@@](C)(O)[C@H]3[C@H](O)[C@@H]12`, the result was inactive.
On the same count and under the same terms, the same measure for `CCOP(=O)(OCC)Oc1cc(C)nc(C(C)C)n1`: “inactive”; for `CCOP(=S)(OCC)Oc1ccc([N+](=O)[O-])cc1`: “inactive”; for `C#CC(C)(C)NC(=O)c1cc(Cl)cc(Cl)c1`: “inactive”.
The same measure, in the same setting: for `Cc1cc(C2CC2)nc(Nc2ccccc2)n1` the value was “inactive”.
Still for that read-out and setting: for `CCCOc1nn(C(=O)NS(=O)(=O)c2ccccc2C(=O)OC)c(=O)n1C` the value was “inactive”; for `CCOP(=S)(OCC)SCCSCC`, “inactive”.
Consider `CCOP(=S)(OCC)Oc1ccc2c(C)c(Cl)c(=O)oc2c1`, for which the AC50 was 82 µM (active).
On to `CCCCSP(=O)(SCCCC)SCCCC`, for which the call was inactive.
As to `CCCCOC(=O)c1ccccc1C(=O)O`, the outcome was inactive.
In the case of `CC(C)=CC1C(C(=O)OCN2C(=O)C3=C(CCCC3)C2=O)C1(C)C` (stereo not given), the outcome was inactive.
`CNC(=O)Oc1cccc2c1OC(C)(C)O2`: the molecule was called inactive.
On to `C[Si](Cn1cncn1)(c1ccc(F)cc1)c1ccc(F)cc1`, for which the half-maximal activity concentration (AC50) was 72.5 µM (active).
The same measure, in the same setting: for `FC(F)C(F)(F)OCC(Cn1cncn1)c1ccc(Cl)cc1Cl` (stereo not given) the value was 38.7 µM (active).
In the case of `CCC(=NOC/C=C/Cl)C1=C(O)CC(C2CCOCC2)CC1=O` (stereo not given), the call was inactive.
Still for that read-out and setting: for `CCOP(=S)(OCC)Oc1cc(C)nc(C(C)C)n1` the value was “inactive”; for `COc1ccc(C(=CC(=O)N2CCOCC2)c2ccc(Cl)cc2)cc1OC`, “inactive”.
Take `CCCOCC(=Nc1ccc(Cl)cc1C(F)(F)F)n1ccnc1`: the half-maximal activity concentration (AC50) is 35 µM (active).
Consider `CCCSP(=O)(OCC)SCCC`, for which the call was inactive.
The same measure, in the same setting: for `O=c1ccc(=O)[nH][nH]1` the value was “inactive”; for `CCCSP(=O)(OCC)Oc1ccc(Br)cc1Cl` (stereo not given), “inactive”.
As to `CC(COc1ccc(Oc2ccccc2)cc1)Oc1ccccn1` (stereo not given), the call was inactive.
Still for that read-out and setting: for `CCOP(=O)(NC(C)C)Oc1ccc(SC)c(C)c1` (stereo not given) the value was “inactive”.
With `CC1(C(=O)Nc2ccc(O)c(Cl)c2Cl)CCCCC1`, the result was inactive.
As to `CCC(=O)Nc1ccc(Cl)c(Cl)c1`, the concentration at half-maximal activity (AC50) is 72.5 µM (active).
As for `CN(C)NC(=O)CCC(=O)O`, the call was inactive.
In the case of `CNC(=O)ON=C(C)SC`, the call was inactive.
Same read-out and setting: the same measure for `Cc1nn(-c2cc(NS(C)(=O)=O)c(Cl)cc2Cl)c(=O)n1C(F)F`: “inactive”.
On the same count and under the same terms, the same measure for `CN1COCN(Cc2cnc(Cl)s2)C1=N[N+](=O)[O-]`: “inactive”.
On the same count and under the same terms, for `COP(=O)(OC)OC(Br)C(Cl)(Cl)Br` (stereo not given) the value was “inactive”; for `CC(C)N(C(=O)SCC(Cl)=C(Cl)Cl)C(C)C`, “inactive”.
As to `O=[N+]([O-])c1cc(C(F)(F)F)c(Cl)c([N+](=O)[O-])c1Nc1ncc(C(F)(F)F)cc1Cl`, the half-maximal activity concentration (AC50) was 24.9 µM (active).

For the origin of these results see PubChem BioAssay (EPA / NIEHS).
